{"source": "paper PMC4336329", "about": "(PLoS ONE, 2015)", "note": "Hit rate of the full screen: of about 310,000 compounds, about 14,000 (4.5%) showed an effect of 50% or more. The effect is printed as a negative number. What follows is part of a selection rich in strong results, with near analogues and random picks from the rest.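 Further: peak tail current of the secondary pulse compared with the same well before compound.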", "data": [{"molecular_target": "human ether-à-go-go-related gene (hERG) potassium channel (human, UniProt Q12809)", "sequence (Q12809 whole entry, looked up)": "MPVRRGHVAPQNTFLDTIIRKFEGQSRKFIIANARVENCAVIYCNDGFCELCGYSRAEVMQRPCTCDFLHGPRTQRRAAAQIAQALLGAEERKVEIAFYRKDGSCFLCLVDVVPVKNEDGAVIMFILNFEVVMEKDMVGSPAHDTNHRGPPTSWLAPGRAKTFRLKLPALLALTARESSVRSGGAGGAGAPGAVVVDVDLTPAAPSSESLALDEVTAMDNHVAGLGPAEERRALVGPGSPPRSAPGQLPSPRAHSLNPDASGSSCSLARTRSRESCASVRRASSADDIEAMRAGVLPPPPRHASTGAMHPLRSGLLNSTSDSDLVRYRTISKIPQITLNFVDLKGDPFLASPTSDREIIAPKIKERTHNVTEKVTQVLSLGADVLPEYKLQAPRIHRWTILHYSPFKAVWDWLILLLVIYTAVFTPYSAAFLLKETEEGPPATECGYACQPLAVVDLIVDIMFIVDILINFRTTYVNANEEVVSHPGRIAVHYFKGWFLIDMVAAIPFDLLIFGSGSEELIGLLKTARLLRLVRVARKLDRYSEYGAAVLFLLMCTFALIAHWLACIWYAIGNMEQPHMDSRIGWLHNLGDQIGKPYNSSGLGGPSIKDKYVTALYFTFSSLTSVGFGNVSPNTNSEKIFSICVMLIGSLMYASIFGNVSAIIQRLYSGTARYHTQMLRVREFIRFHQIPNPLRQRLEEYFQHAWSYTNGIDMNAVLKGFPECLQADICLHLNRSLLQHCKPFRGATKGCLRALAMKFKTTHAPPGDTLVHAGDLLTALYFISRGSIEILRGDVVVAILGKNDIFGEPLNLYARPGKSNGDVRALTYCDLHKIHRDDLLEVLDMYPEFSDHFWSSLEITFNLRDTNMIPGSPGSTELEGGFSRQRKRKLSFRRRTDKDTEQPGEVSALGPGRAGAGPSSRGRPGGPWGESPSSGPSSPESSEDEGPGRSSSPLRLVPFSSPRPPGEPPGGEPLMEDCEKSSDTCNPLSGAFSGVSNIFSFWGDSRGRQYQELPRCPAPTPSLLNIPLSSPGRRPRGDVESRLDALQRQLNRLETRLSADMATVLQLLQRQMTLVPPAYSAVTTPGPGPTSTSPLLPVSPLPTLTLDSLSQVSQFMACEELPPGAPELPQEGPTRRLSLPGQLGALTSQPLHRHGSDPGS", "experiment": "primary screen, population patch clamp on CHO cells stably expressing hERG; higher = less effect of the substance", "units": {"hERG current change (%, negative = inhibition) at 10uM": "%"}, "values": [{"smiles": "COc1ccc(CC(=O)Nc2ccc(-c3nnc(-c4ccc(C)cc4)o3)cc2)cc1", "hERG current change (%, negative = inhibition) at 10uM": 19.1}, {"smiles": "Cl.O=C(CCCN1CCC(O)(c2cccc(C(F)(F)F)c2)CC1)c1ccc(F)cc1", "hERG current change (%, negative = inhibition) at 10uM": -75.6}, {"smiles": "O=C1C2CCCN2C(=O)N1CCN1CCN(c2ccccc2)CC1", "note": "(stereo not drawn)", "hERG current change (%, negative = inhibition) at 10uM": -8}, {"smiles": "Cc1ccnc2c(N3C(=O)C4C5c6ccccc6C(c6ccccc65)C4C3=O)cccc12", "note": "(stereo not drawn)", "hERG current change (%, negative = inhibition) at 10uM": -2.78}, {"smiles": "O=C(c1ccc(CS(=O)c2ccccc2Cl)o1)N1CCN(c2ccccc2)CC1", "note": "(stereo not drawn)", "hERG current change (%, negative = inhibition) at 10uM": -38.2}, {"smiles": "COc1ccccc1CNC(=O)N1CCN(c2ccccc2C)CC1", "hERG current change (%, negative = inhibition) at 10uM": 6.36}, {"smiles": "Cc1nc2ccc(NC(=O)CS(=O)(=O)c3ccc(F)cc3)cc2s1", "hERG current change (%, negative = inhibition) at 10uM": -7.44}, {"smiles": "CCn1cc(C(=O)NCCCN2CCCC(C)C2)c(=O)c2cc(S(=O)(=O)N3CCc4ccccc4C3)ccc21", "note": "(stereo not drawn)", "hERG current change (%, negative = inhibition) at 10uM": -75.7}, {"smiles": "Cc1ccc(Sc2c([N+](=O)[O-])ncn2C)cc1", "hERG current change (%, negative = inhibition) at 10uM": 3.39}, {"smiles": "COc1ccc(CNc2nc(SCc3cc(=O)n4cc(Cl)ccc4n3)nc3ccccc23)cc1", "hERG current change (%, negative = inhibition) at 10uM": -44}, {"smiles": "NC(=O)c1ccc(C(F)(F)F)n(Cc2c(Cl)cccc2Cl)c1=O", "hERG current change (%, negative = inhibition) at 10uM": 25.1}, {"smiles": "COc1ccccc1N1CCN(Cc2ccccc2)CC1.O=C(O)C(=O)O", "hERG current change (%, negative = inhibition) at 10uM": -7.21}, {"smiles": "COc1ccc(NC(=O)CSc2ccc3nnc(-c4cccnc4)n3n2)c(OC)c1", "hERG current change (%, negative = inhibition) at 10uM": -32.4}, {"smiles": "Cc1ccc(OCCOc2cccc(Br)c2)c([N+](=O)[O-])n1", "hERG current change (%, negative = inhibition) at 10uM": 0.558}, {"smiles": "COc1ccc(S(=O)(=O)NCc2ccc(C(=O)NCc3cccnc3)cc2)cc1", "hERG current change (%, negative = inhibition) at 10uM": -1.21}, {"smiles": "Cc1ccc(S(=O)(=O)N2CCOCC2)cc1C(=O)N1CC(C)OC(C)C1", "note": "(stereo not drawn)", "hERG current change (%, negative = inhibition) at 10uM": 15.1}, {"smiles": "O=C(CCc1nnc2ccc(NCCCN3CCCC3=O)nn12)NCc1ccccc1Cl", "hERG current change (%, negative = inhibition) at 10uM": -1.05}, {"smiles": "S=C1NC[C@H](CC2CCCCC2)N1CC1CCCCC1", "hERG current change (%, negative = inhibition) at 10uM": -8.59}, {"smiles": "O=C(CN1CCN(c2ccccn2)CC1)Nc1ccc(OC(F)(F)F)cc1", "hERG current change (%, negative = inhibition) at 10uM": -29.9}, {"smiles": "Cc1ccc(C(=O)Nn2cnnc2)cc1Cl", "hERG current change (%, negative = inhibition) at 10uM": 16.3}, {"smiles": "Cc1ccc2c(c1)N(C(=O)CCC(=O)NCCCN1CCOCC1)CCO2", "hERG current change (%, negative = inhibition) at 10uM": 5.17}, {"smiles": "COc1cccc(C(=O)C2CCCN(Cc3cn[nH]c3C3CCCCC3)C2)c1", "note": "(stereo not drawn)", "hERG current change (%, negative = inhibition) at 10uM": -32.1}, {"smiles": "CCn1ccnc1CN1CCc2c([nH]c3ccccc23)C1CC(C)C", "note": "(stereo not drawn)", "hERG current change (%, negative = inhibition) at 10uM": -67.9}, {"smiles": "COc1ccc(CCNC(=O)C2CCN(C(=O)c3ccc([N+](=O)[O-])cc3)CC2)cc1", "hERG current change (%, negative = inhibition) at 10uM": -65.6}, {"smiles": "CCn1c(/C=C/Nc2ccccc2)[n+](CC)c2cc(Cl)c(Cl)cc21.[I-]", "hERG current change (%, negative = inhibition) at 10uM": -79.3}, {"smiles": "COc1ccc(NC(=S)N2CCN(C/C=C/c3ccccc3)CC2)c(OC)c1", "hERG current change (%, negative = inhibition) at 10uM": -64.2}, {"smiles": "O=C(OCC(=O)N1CCN(C(=O)c2ccco2)CC1)c1cc(-c2cccc(Br)c2)nc2ccccc12", "hERG current change (%, negative = inhibition) at 10uM": -19.6}, {"smiles": "Cc1ccc(CNC(=O)CCC2CCCN(Cc3cccc4c3OCO4)C2)o1", "note": "(stereo not drawn)", "hERG current change (%, negative = inhibition) at 10uM": -63.2}, {"smiles": "CCCCNCCCOc1ccc(C)cc1Br.O=C(O)C(=O)O", "hERG current change (%, negative = inhibition) at 10uM": -35}, {"smiles": "Cc1cc(=O)oc2cc(OCC(=O)N3CCN(C(=O)C4COc5ccccc5O4)CC3)ccc12", "note": "(stereo not drawn)", "hERG current change (%, negative = inhibition) at 10uM": -53.6}, {"smiles": "Cc1ccc(S(=O)(=O)NNC(=O)C(=O)NNS(=O)(=O)c2ccc(C)cc2)cc1", "hERG current change (%, negative = inhibition) at 10uM": -1.99}, {"smiles": "O=C(NCc1cccnc1)C1CC(=O)N(c2ccc(F)cc2)C1", "note": "(stereo not drawn)", "hERG current change (%, negative = inhibition) at 10uM": -15.1}, {"smiles": "Cc1ccc(S(=O)(=O)NC(=NCC(=O)O)c2ccccc2)cc1", "hERG current change (%, negative = inhibition) at 10uM": 2.94}, {"smiles": "CC(C)OCCCN(CC(O)c1ccccc1)CC(O)c1ccccc1.O=C(O)C(=O)O", "note": "(stereo not drawn)", "hERG current change (%, negative = inhibition) at 10uM": -10.1}, {"smiles": "Cc1ccc(NC(=O)c2ccc3c(c2)OCO3)cc1S(=O)(=O)N1CCOCC1", "hERG current change (%, negative = inhibition) at 10uM": -20.3}, {"smiles": "Cc1nc2cc(-c3ccccc3)nn2c(C)c1CCC(=O)NCc1ccco1", "hERG current change (%, negative = inhibition) at 10uM": -37.4}, {"smiles": "COc1ccc(-c2c[n+]3c(n2-c2ccccc2)SCC3)cc1OC.[Br-]", "hERG current change (%, negative = inhibition) at 10uM": 4.92}, {"smiles": "CC(C)C(=O)Nc1cccc(-c2cnc3ccccc3n2)c1", "hERG current change (%, negative = inhibition) at 10uM": 4.12}, {"smiles": "CCOC(=O)CCNC(=O)Nc1cc2nc(C)n(Cc3cccc(Cl)c3)c2nc1C", "hERG current change (%, negative = inhibition) at 10uM": 4.33}, {"smiles": "CC1=C(C(=O)Nc2ccccc2C(=O)NCCCOC(C)C)SCCO1", "hERG current change (%, negative = inhibition) at 10uM": 14}, {"smiles": "O=C(CN1CCOCC1)OCCCc1ccccc1", "hERG current change (%, negative = inhibition) at 10uM": 9.77}, {"smiles": "CNc1nc(Sc2ccc(C)cc2)cc(C(F)(F)F)n1", "hERG current change (%, negative = inhibition) at 10uM": 15.5}, {"smiles": "COc1ccc(-c2cc3nc(C)c(CCC(=O)N4CCN(c5ccccn5)CC4)c(C)n3n2)c(OC)c1", "hERG current change (%, negative = inhibition) at 10uM": -36}, {"smiles": "COc1ccc(Cl)cc1NC(=O)C1CCCN(S(C)(=O)=O)C1", "note": "(stereo not drawn)", "hERG current change (%, negative = inhibition) at 10uM": 5.29}, {"smiles": "O=C(Cn1nc(-c2ccccc2)ccc1=O)NCCN1CCN(Cc2ccccc2)CC1", "hERG current change (%, negative = inhibition) at 10uM": -19.1}]}]}
